biological target: Voltage-gated potassium channel subunit beta-2 (Rattus norvegicus) (UniProt P62483); experiment: KvBeta positive modulators, primary screen, biochemical, NADPH fluorescence (AID 623); conditions: Recombinant KvBeta, NADPH fluorescence decrease slope, 10 min; at 10 µM; active compounds read low;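 further: fluorescence intensity change per second fitted from 20 to 320 s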
Sequence (P62483 whole entry, looked up): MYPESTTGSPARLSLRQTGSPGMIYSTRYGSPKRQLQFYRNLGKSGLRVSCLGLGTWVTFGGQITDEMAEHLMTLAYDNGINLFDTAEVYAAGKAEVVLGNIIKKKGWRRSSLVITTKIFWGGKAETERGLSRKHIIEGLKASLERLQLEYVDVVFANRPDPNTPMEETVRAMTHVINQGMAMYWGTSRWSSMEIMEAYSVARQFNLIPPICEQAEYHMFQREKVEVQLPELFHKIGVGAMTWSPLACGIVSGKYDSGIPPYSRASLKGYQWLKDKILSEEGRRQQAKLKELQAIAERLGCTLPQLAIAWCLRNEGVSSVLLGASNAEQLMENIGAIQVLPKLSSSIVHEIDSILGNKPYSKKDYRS

NADPH fluorescence slope, inactive:
CN(C)S(=O)(=O)c1ccc(C(=O)N2CCCC2c2nc3ccccc3s2)cc1 (stereo not given) 1.6e-05
CC1=C(C(=O)OC(C)C)C(C2CC=CCC2)NC(=O)N1 (stereo not given) 1.4e-05
COc1ccc(OC)c(C2CC(=O)NC(SC)=C2C#N)c1 (stereo not given) -3.6e-05
CC1(C(=O)NC2CCCCC2)CCC(=O)N1Cc1cccs1 (stereo not given) -2.7e-05
NC(=O)c1c(NC(=O)Cc2cccs2)sc2c1CCC2 -6.1e-05
CC(=O)Nc1cccc(NC(=O)C2CCCN2C(=O)Nc2ccc(C)cc2)c1 (stereo not given) -4.3e-06
COc1ccc2[nH]c(=O)c(CN(CCO)S(=O)(=O)c3ccc4c(c3)OCCO4)cc2c1 -5.3e-05
Cn1c(=O)c2c(nc(NCC3CCCO3)n2C)n(C)c1=O (stereo not given) -1.6e-05
COc1cccc(-c2csc3nc[nH]c(=O)c23)c1 -3.4e-05
COC(=O)Cn1c2ccccc2c2nc(C)sc21 7e-06
CCOC(=O)c1ccc(-n2c(C)nc3c(cnn3-c3ccccc3C)c2=O)cc1 -6.1e-06
Cc1ccc(S(=O)(=O)C2(C(=O)Nc3cccnc3)CC2)cc1 -2.5e-05
CC(=O)N1CCN(S(=O)(=O)c2ccc(S(=O)(=O)NC3CC3)cc2)CC1 -2.2e-05
COc1ccc(CCNc2oc(-c3ccccc3OC)nc2C#N)cc1 2.3e-05
COc1ccc(-n2c(Cc3cccn3C)nnc2SCC(=O)Nc2cccc(Cl)c2)cc1 1.6e-05
COc1ccc(OC)c(-n2nnnc2SCC(=O)NCc2ccc3c(c2)OCO3)c1 -1.7e-05
CC1CCc2nn(CC(=O)NCc3ccc(F)cc3)cc2C1 (stereo not given) -3.4e-06
CC1CN(C2CCCCC2)c2nc3c(c(=O)[nH]c(=O)n3C)n2C1 (stereo not given) 3.4e-05
Cc1ccc(Nc2nc(Oc3ccc(=O)[nH]n3)nc(N(C)C)n2)cc1 -4.2e-05
O=C(Nc1ccc(F)cc1)N(Cc1ccco1)Cc1cc2cc3c(cc2[nH]c1=O)OCO3 -2e-05
COc1cccc(C(=O)Nc2c(C(N)=O)oc3ccccc23)c1 -4.8e-05
O=C(C1CCCN1S(=O)(=O)c1cccc2cccnc12)N1CCn2c1nc1ccccc12 (stereo not given) -1.3e-05
O=C(NCCSCc1ccco1)Nc1cccc(Cl)c1 1.6e-05
CC(=O)Nc1nc2c(c3c1c(=O)oc1ccccc13)CC(C)CC2 (stereo not given) -1.3e-05
O=c1/c(=C/c2ccco2)sc2nc(-c3ccccc3Br)nn12 -2.3e-05
CCOC(=O)Cn1c(S(=O)(=O)Cc2ccccc2)nc2ccccc21 -1.4e-05
CCn1c(SCC(=O)Nc2ccccc2F)nc2c(c1=O)SC(C)C2 (stereo not given) -3.3e-06
Nc1cccc2c1C(=O)N(c1ccccc1)C2=O -2.2e-06
COCCn1c(=O)[nH]c2cc(C(=O)N3CCN(Cc4ccc5c(c4)OCO5)CC3)ccc2c1=O -1.6e-05
O=C(Cn1nnc(-c2ccc(S(=O)(=O)N3CCCC3)cc2)n1)NCC1CCCO1 (stereo not given) 3.3e-05
O=C(CN(Cc1ccco1)C(=O)c1cc(=O)[nH]c2ccccc12)Nc1ccccc1Br -4.1e-05
c1nc(NCC2(N3CCOCC3)CCCCC2)c2ccsc2n1 -1e-05
CC1CCCN(S(=O)(=O)c2ccc(C(=O)Nc3nnc(-c4ccccc4Cl)o3)cc2)C1 (stereo not given) -2.3e-05
O=C(OCN1C(=O)c2ccccc2C1=O)c1ccc2c(=O)n3c(nc2c1)CCC3 -6.9e-05
Cc1cc(C)n2nc(SCc3nc4ccccc4[nH]3)nc2n1 8.8e-06
Cc1ccc(S(=O)(=O)NCCSc2nnnn2-c2ccc(C(N)=O)cc2)cc1 4.8e-06
CC1(C)Cc2c(sc3c2c(=N)n(Cc2ccco2)c(=O)n3Cc2ccccc2)CO1 2.3e-06
CC1=C(C(=O)NCc2ccccn2)C2(CCC(C)CC2)OC1=O (stereo not given) -2.4e-05
Cc1nnc(SC(=O)N2c3ccccc3Sc3ccccc32)s1 -1.7e-05
Cc1ccnc(NC(=O)C2CCCN(S(=O)(=O)c3cnc[nH]3)C2)c1 (stereo not given) -2.6e-05

biological target: Alpha-2C adrenergic receptor (Homo sapiens) (UniProt P18825); experiment: modulators of alpha2C/GIRK thallium flux, primary screen, cell-based, HEK293 alpha2C/GIRK1/2 (AID 624;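 active means fluorescence slope after compound addition differing from the mean of all screened samples at 99.7% confidence, in either direction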;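 further: slope of fluorescence ratio to pre-addition baseline per second over 15 to 24 s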); conditions: thallium flux BTC fluorescence, at 10 µM, actives lie on both sides
Sequence (P18825 whole entry, looked up): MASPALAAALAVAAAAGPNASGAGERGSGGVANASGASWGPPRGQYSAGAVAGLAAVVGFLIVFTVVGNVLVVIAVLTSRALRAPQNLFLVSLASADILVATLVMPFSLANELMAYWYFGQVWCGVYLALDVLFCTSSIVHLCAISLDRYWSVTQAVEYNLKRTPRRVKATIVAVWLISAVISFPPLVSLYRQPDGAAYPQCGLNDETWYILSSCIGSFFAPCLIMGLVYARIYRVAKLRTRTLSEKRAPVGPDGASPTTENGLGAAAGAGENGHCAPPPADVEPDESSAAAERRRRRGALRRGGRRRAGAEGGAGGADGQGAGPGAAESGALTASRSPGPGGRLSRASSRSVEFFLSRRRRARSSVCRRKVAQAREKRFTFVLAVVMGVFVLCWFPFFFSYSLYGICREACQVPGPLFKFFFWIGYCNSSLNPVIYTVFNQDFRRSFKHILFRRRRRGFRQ

slope, inactive:
CN(C)S(=O)(=O)c1ccc(C(=O)N2CCCC2c2nc3ccccc3s2)cc1 (stereo not given) 0.0053
CC1=C(C(=O)OC(C)C)C(C2CC=CCC2)NC(=O)N1 (stereo not given) 0.0059
COc1ccc(OC)c(C2CC(=O)NC(SC)=C2C#N)c1 (stereo not given) 0.00545
CC1(C(=O)NC2CCCCC2)CCC(=O)N1Cc1cccs1 (stereo not given) 0.00547
NC(=O)c1c(NC(=O)Cc2cccs2)sc2c1CCC2 0.00572
CC(=O)Nc1cccc(NC(=O)C2CCCN2C(=O)Nc2ccc(C)cc2)c1 (stereo not given) 0.0061
COc1ccc2[nH]c(=O)c(CN(CCO)S(=O)(=O)c3ccc4c(c3)OCCO4)cc2c1 0.00253
Cn1c(=O)c2c(nc(NCC3CCCO3)n2C)n(C)c1=O (stereo not given) 0.00331
COc1cccc(-c2csc3nc[nH]c(=O)c23)c1 0.0038
COC(=O)Cn1c2ccccc2c2nc(C)sc21 0.00472
CCOC(=O)c1ccc(-n2c(C)nc3c(cnn3-c3ccccc3C)c2=O)cc1 0.00553
Cc1ccc(S(=O)(=O)C2(C(=O)Nc3cccnc3)CC2)cc1 0.00528
CC(=O)N1CCN(S(=O)(=O)c2ccc(S(=O)(=O)NC3CC3)cc2)CC1 0.00506
COc1ccc(CCNc2oc(-c3ccccc3OC)nc2C#N)cc1 0.00318
COc1ccc(-n2c(Cc3cccn3C)nnc2SCC(=O)Nc2cccc(Cl)c2)cc1 0.00706
COc1ccc(OC)c(-n2nnnc2SCC(=O)NCc2ccc3c(c2)OCO3)c1 0.00401
CC1CCc2nn(CC(=O)NCc3ccc(F)cc3)cc2C1 (stereo not given) 0.00689
CC1CN(C2CCCCC2)c2nc3c(c(=O)[nH]c(=O)n3C)n2C1 (stereo not given) 0.00609
Cc1ccc(Nc2nc(Oc3ccc(=O)[nH]n3)nc(N(C)C)n2)cc1 0.00563
O=C(Nc1ccc(F)cc1)N(Cc1ccco1)Cc1cc2cc3c(cc2[nH]c1=O)OCO3 0.0056
COc1cccc(C(=O)Nc2c(C(N)=O)oc3ccccc23)c1 0.00682
O=C(C1CCCN1S(=O)(=O)c1cccc2cccnc12)N1CCn2c1nc1ccccc12 (stereo not given) 0.00657
O=C(NCCSCc1ccco1)Nc1cccc(Cl)c1 0.0115
CC(=O)Nc1nc2c(c3c1c(=O)oc1ccccc13)CC(C)CC2 (stereo not given) 0.00575
O=c1/c(=C/c2ccco2)sc2nc(-c3ccccc3Br)nn12 0.00315
CCOC(=O)Cn1c(S(=O)(=O)Cc2ccccc2)nc2ccccc21 0.00594
CCn1c(SCC(=O)Nc2ccccc2F)nc2c(c1=O)SC(C)C2 (stereo not given) 0.00612
Nc1cccc2c1C(=O)N(c1ccccc1)C2=O 0.00303
COCCn1c(=O)[nH]c2cc(C(=O)N3CCN(Cc4ccc5c(c4)OCO5)CC3)ccc2c1=O 0.00392
O=C(Cn1nnc(-c2ccc(S(=O)(=O)N3CCCC3)cc2)n1)NCC1CCCO1 (stereo not given) 0.00625
O=C(CN(Cc1ccco1)C(=O)c1cc(=O)[nH]c2ccccc12)Nc1ccccc1Br 0.00457
c1nc(NCC2(N3CCOCC3)CCCCC2)c2ccsc2n1 0.00518
CC1CCCN(S(=O)(=O)c2ccc(C(=O)Nc3nnc(-c4ccccc4Cl)o3)cc2)C1 (stereo not given) 0.0065
O=C(OCN1C(=O)c2ccccc2C1=O)c1ccc2c(=O)n3c(nc2c1)CCC3 0.00527
Cc1cc(C)n2nc(SCc3nc4ccccc4[nH]3)nc2n1 0.00609
Cc1ccc(S(=O)(=O)NCCSc2nnnn2-c2ccc(C(N)=O)cc2)cc1 0.00721
CC1(C)Cc2c(sc3c2c(=N)n(Cc2ccco2)c(=O)n3Cc2ccccc2)CO1 0.0065
CC1=C(C(=O)NCc2ccccn2)C2(CCC(C)CC2)OC1=O (stereo not given) 0.00608
Cc1nnc(SC(=O)N2c3ccccc3Sc3ccccc32)s1 0.00696
Cc1ccnc(NC(=O)C2CCCN(S(=O)(=O)c3cnc[nH]3)C2)c1 (stereo not given) 0.00685
